Screening results from PubChem.
ugtP null kill: growth inhibition of S. aureus ugtP deletion strain; growth inhibition, % (no concentration beside the values); S. aureus RN4220 ugtP deletion, OD600 growth, 16 h; hit rate 0.54% among 330,000; in the data active means growth inhibition above about 68%;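 further: plate controls were untreated wells for no effect and antibiotic for full effect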
CCHF vOTU inh: blocks the CCHF virus ovarian tumor domain protease; CCHFV vOTU protease, Pep-AMC fluorescence; inhibition, % at 11.5 µM; hit rate 0.55% among 370,000; in the data active means inhibition above about 30%; further: 0% = vehicle wells with enzyme and 100% = no enzyme wells
Mtb hypoxia inh: reduces hypoxia-regulated biosensor signal in M. tuberculosis. M. tuberculosis hypoxia-regulated fluorescent reporter, fluorescence. AID 1159583. fluorescence inhibition, % (no concentration beside the values). hit rate 0.1% among 300,000; in the data active means fluorescence inhibition mostly above about 23%, no sharp cut-off; inactive means mostly below about 17%
BJeLR lethal: kills HRASV12-expressing BJeLR cells; AID 1554; hit rate 0.17% among 300,000; BJeLR (HRASV12) viability, CellTiter-Glo ATP luminescence, 48 h; inhibition, % (concentration not given with the values); in the data active means inhibition above about 50%
Sa RN4220 lethal: kills Staphylococcus aureus RN4220 | S. aureus RN4220 growth, OD600, 16 h | hit rate 0.33% among 330,000 | inhibition, % (test concentration not listed); in the data active means inhibition above about 85%;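 further: plate controls were untreated cells for no effect and reference antibiotic for full effect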
RecA splice inh: Mtb RecA intein splicing inhibition. P9WHJ3. cell-free RecA intein splicing, fluorescence. inhibition, % (test concentration not listed). hit rate 0.75% among 290,000. AID 2221; in the data active means inhibition above about 30%;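 further: 0% = vehicle wells and 100% = reference inhibitor control wells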
* = called active by the depositor; nt = no result given. Only some compounds are listed: those with a hit (about 1.6% of all), similar ones and a draw of the others.

SMILES | ugtP null kill | CCHF vOTU inh | Mtb hypoxia inh | BJeLR lethal | Sa RN4220 lethal | RecA splice inh
O=C(NNC(=O)c1cccc(Cl)c1)NNC(=O)c1cccc(Cl)c1 | 2 | 22 | 3 | nt | 3 | nt
CCn1nc([N+](=O)[O-])c(C(C#N)c2nc3cc(C(F)(F)F)ccc3s2)c(Cl)c1=O (configuration not stated) | 92* | 27 | 16 | 10 | 99* | 4
COc1ccc(C2NC(=S)N(c3ccccc3)C(C)=C2C(=O)Nc2ccccc2)cc1 (configuration not stated) | 2 | -2 | nt | -12 | 4 | 2
NC(=S)NN=Cc1coc2ccc(O)cc2c1=O | 11 | nt | 8 | nt | 6 | nt
CN(C)c1nc(N(C)C)nc(N(C#N)CN2C(=O)c3ccccc3S2(=O)=O)n1 | 3 | 0 | 12 | 5 | 5 | -4
Cc1ccc2nc(Cl)c(C=NNC(=O)C3CC3c3ccccc3)cc2c1 (configuration not stated) | -3 | nt | 2 | nt | -2 | nt
COc1ccccc1CNC(=O)c1cccc(-c2ccc(C)c3ccccc23)n1 | 4 | -4 | 0 | -12 | 7 | -2
O=C(NNC1=C(C(=O)C(F)(F)F)CCC1)c1ccc(Cl)cc1 | 100* | -4 | 2 | 0 | 101* | 25
O=C(C1=CC(C2CCCCC2)CC(OCc2ccc(CO)cc2)O1)N1CCOCC1 (configuration not stated) | 4 | nt | 5 | nt | 7 | nt
CCS(=O)(=O)C1=NN2C(=N)/C(=C\c3ccc(OC(=O)c4ccco4)c(OC)c3)C(=O)N=C2S1 | nt | 16 | nt | -3 | nt | 25
O=C(CCCC(=O)Nc1cccc(Br)c1)NN=Cc1cc([N+](=O)[O-])ccc1O | 79 | nt | -7 | nt | 88* | nt
COC(=O)C1=C(c2ccc(F)cc2OCc2ccccc2)CC2CCC1N2C(=O)NCCNC(C)=O (configuration not stated) | 3 | nt | 6 | nt | 4 | nt
COC(=O)c1[nH]c2c(c1C)C(=O)CC(c1cccs1)C2 (configuration not stated) | -4 | 13 | nt | 51* | 1 | 1
CC(C)c1ccc(OCC(=O)Nc2cccc3c2CCCC3)cc1 | 96* | 6 | 17 | -3 | 15 | -1
O=C(Nc1ccno1)Nc1ccc(Cl)cc1Cl | 27 | -3 | 58* | -9 | 17 | -1
CCCN1CCC(=O)N(C(CSc2ccccc2)CC(C)C)CC1 (configuration not stated) | 1 | nt | -4 | nt | 8 | nt
FC(F)(F)c1ccc(Cl)c(NC(=S)NN=Cc2ccccc2C(F)(F)F)c1 | 86* | nt | -1 | nt | 6 | nt
O=C1CCN(N=Nc2cccc(Cl)c2)N1 | nt | nt | nt | 4 | nt | 40*
Nc1nnnn1CC(=O)NN=Cc1cc([N+](=O)[O-])ccc1O | 81 | nt | 4 | nt | 93* | nt
COc1cc(C2CC=C(C(=O)O)C(c3ccc(F)cc3)N2S(=O)(=O)c2ccc(C)cc2)cc(OC)c1OC (configuration not stated) | 4 | nt | 17 | nt | 1 | nt
CCc1ccc(C(=O)/C=C/c2ccc([N+](=O)[O-])o2)cc1 | 60 | 0 | nt | 59* | 24 | 5
O=C1C=C(c2ccccc2)C[C@H](c2cccs2)[C@H]1n1nnc([N+](=O)[O-])n1 | 100* | 0 | nt | 62* | 59 | 1
N=C1/C(=C\c2ccc(OC(=O)c3ccco3)cc2)C(=O)N=C2SC=NN12 | 11 | 6 | 1 | 4 | 16 | 6
COc1ccc(-c2cc3nc(C)cc(-c4ccc(OC)cc4)n3n2)cc1 | 3 | 1 | 21 | 1 | 0 | -2
O=C(O)c1cn(-c2ccc(F)cc2)c2cc(Cl)c(F)cc2c1=O | 97* | 5 | 9 | 14 | 48 | 0
SMILES | ugtP null kill | CCHF vOTU inh | Mtb hypoxia inh | BJeLR lethal | Sa RN4220 lethal | RecA splice inh
O=C(CC(=O)c1ccccc1O)c1ccc(F)cc1 | 90* | 5 | -1 | -3 | 84 | 4
COC(=O)C(C)NC(=S)N1CCN(c2c(F)cc3c(=O)c(C(=O)O)cn(C4CC4)c3c2OC)CC1C (configuration not stated) | 100* | -18 | nt | 4 | 100* | 4
COC(=O)C1=C(c2cccc(OCc3ccccc3)c2)CC2CCC1N2C(=O)NCCN1CCOCC1 (configuration not stated) | -1 | nt | 3 | nt | 3 | nt
O=C(NCCCn1ccnc1)c1ccc(N2CCCCCC2)c([N+](=O)[O-])c1 | -2 | 7 | 6 | 71* | 3 | 1
CCC1=C(OC(=O)N(CC)CC)N2C(=O)OC(=NCCOC)[C@]2(Cc2ccccc2)C2C1=CCC1C(=O)N(CC(=O)OC)C(=O)C12 (some centres not stated) | 1 | nt | 1 | nt | 3 | nt
O=C(COc1ccc(C=NNS(=O)(=O)c2ccccc2)cc1)NCCc1ccccc1 | 2 | nt | 12 | nt | 8 | nt
COc1cccc(C=NNc2snc(SC)c2C#N)c1O | 96* | nt | nt | nt | 96* | nt
Cc1cc(C(=O)COC(=O)c2ccco2)c(C)n1Cc1ccco1 | 0 | -18 | 2 | 2 | 5 | 6
C=CCn1c(SC(F)F)nc2scc(-c3ccco3)c2c1=O | 95* | 21 | 9 | 9 | 7 | 15
O=C(CSc1ncnc2c1nnn2Cc1ccccc1F)N1CCN(c2ccccc2)CC1 | -1 | 2 | 3 | 5 | -5 | 43*
O=c1c2ccccc2nc(/C=C/c2ccc3c(c2)OCO3)n1-c1cccc(O)c1 | 93* | 18 | 5 | 7 | 96* | 1
O=C(CN(c1cccc(Br)c1)S(=O)(=O)c1ccccc1)N/N=C/c1cc([N+](=O)[O-])ccc1O | nt | 15 | nt | -4 | nt | 33*
Cc1cc(C)[n+]2[nH]c(N)c(N=Nc3ccccc3)c2n1 | 11 | -6 | 50* | 3 | 18 | 1
N=C1/C(=C\c2ccc(OC(=O)c3ccc(F)cc3)cc2)C(=O)N=C2SC(N3CCOCC3)=NN12 | -3 | 7 | -1 | 5 | 3 | 39*
Cc1cccc(C2C3C(=O)N(Cc4ccccc4)C(=O)C3[C@]3(CC(C)C)C(=O)N(c4cccc(F)c4)C(=O)N23)c1 (some centres not stated) | -17 | nt | 15 | nt | 2 | nt
CCN1C(=O)C2C(c3ccc(-c4cccc(Cl)c4)c(OC)c3)N3CCCC[C@@]3(C(=O)OC)C2C1=O (some centres not stated) | -2 | nt | -7 | nt | -2 | nt
Nc1ccc2ccccc2c1N=Nc1ccccc1 | 95* | 15 | 20 | nt | 8 | nt
CCC=CC(=O)N1CC2(CC(c3cccc(NC(=O)COc4ccc(Cl)cc4)c3)=NO2)CC1C(N)=O (configuration not stated) | 4 | nt | 4 | nt | 6 | nt
N#Cc1c(NC(=S)NC(=O)Cc2cccs2)sc2c1CCCCC2 | 87* | 4 | 6 | 0 | -5 | 0
COc1ccc(C2C3C(=O)N(C(C)(C)C)C(=O)C3[C@]3(C)C(=O)N(c4ccccc4)C(=O)N23)cc1 (some centres not stated) | 0 | nt | -1 | nt | 5 | nt
CC(=O)Oc1cc2c(cc1Cl)C1(CC(c3ccccc3Cl)O2)CC(C)(C)NC(=S)N1 (configuration not stated) | 49 | 9 | nt | -1 | 43 | 45*
CCn1nc(C)c(Br)c1C(=O)Sc1ccccc1Cl | 87* | 2 | 1 | 4 | 20 | 23
O=C(NCCCSc1ccccc1)c1cc(Cl)ccc1O | 89* | -26 | 17 | -2 | 93* | 16
Cc1ccc(N2C(=O)c3cccc4c([N+](=O)[O-])ccc(c34)C2=O)c2cccnc12 | 5 | 3 | 4 | 52* | 6 | -4
